Pol eta inh: DNA polymerase eta (human) inhibition; Q9Y253; recombinant Pol eta, fluorescent DNA replication assay; Potency, µM (top dose mostly 114 µM), for inactives: at the top dose activity change, negative = inhibition, usual class: inhibitors; hit rate 1.2% among 390,000; AID 588591; also: potency is read from the fitted curve at half-maximal effect; % is scaled to controls: 0 for no effect and ±100 for the full control effect
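Pol eta at 10 nM preincubated with compounds 15 min at room temperature; reaction started with fluorescent substrate (50 nM final) and read kinetically at 0 and 10 min.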
Pol kappa inh: blocks human DNA polymerase kappa activity | Potency, µM (series often up to 107 µM), without a hit: at the top dose activity, negative = inhibition, hits mostly inhibitors | Q9UBT6 | purified Pol kappa, fluorescent DNA synthesis assay, 10 min | hit rate 0.53% among 400,000; also: potency is read from the fitted curve at half-maximal effect; % is scaled to controls: 0 for no effect and ±100 for the full control effect
Target sequence (Q9UBT6 whole entry, looked up): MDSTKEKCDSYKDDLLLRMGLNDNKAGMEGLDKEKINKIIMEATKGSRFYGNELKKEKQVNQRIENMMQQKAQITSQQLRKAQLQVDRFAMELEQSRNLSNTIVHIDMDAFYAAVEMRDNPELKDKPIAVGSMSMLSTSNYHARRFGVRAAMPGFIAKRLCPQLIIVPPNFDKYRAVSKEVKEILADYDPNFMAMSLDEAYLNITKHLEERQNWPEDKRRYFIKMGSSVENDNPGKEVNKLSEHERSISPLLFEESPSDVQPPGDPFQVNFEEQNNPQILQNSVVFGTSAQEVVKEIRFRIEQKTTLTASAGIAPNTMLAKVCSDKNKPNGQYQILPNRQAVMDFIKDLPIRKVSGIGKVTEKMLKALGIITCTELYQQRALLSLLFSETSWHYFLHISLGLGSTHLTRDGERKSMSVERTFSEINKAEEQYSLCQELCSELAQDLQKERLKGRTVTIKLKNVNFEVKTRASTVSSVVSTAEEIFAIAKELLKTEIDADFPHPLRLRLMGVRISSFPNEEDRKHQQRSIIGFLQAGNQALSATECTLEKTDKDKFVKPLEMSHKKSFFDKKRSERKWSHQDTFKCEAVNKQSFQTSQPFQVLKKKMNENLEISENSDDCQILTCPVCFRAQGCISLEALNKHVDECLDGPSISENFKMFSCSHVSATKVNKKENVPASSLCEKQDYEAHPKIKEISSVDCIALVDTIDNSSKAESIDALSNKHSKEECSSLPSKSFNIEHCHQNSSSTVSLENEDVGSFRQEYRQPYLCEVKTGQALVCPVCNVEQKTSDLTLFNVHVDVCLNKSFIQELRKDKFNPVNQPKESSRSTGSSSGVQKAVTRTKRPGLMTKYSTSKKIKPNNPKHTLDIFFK
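Pol kappa 10 nM + cpd, 15 min RT; start w/ substrate 50 nM final; fluorescence kinetic read, 0 and 10 min. Neg ctrl: buffer, no enzyme.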
POLB inh: DNA polymerase beta (human) inhibition. P06746. Pol beta primer extension/strand displacement, fluorescence kinetic. Potency, µM (highest dose often 114 µM), without a hit: at the highest dose activity change, negative = inhibition, most hits filed as inhibitors. hit rate 1.3% among 340,000; also: potency is read from the fitted curve at half-maximal effect; % is scaled to controls: 0 for no effect and ±100 for the full control effect
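10 nM enzyme + cpd, 15 min RT; start with substrate 50 nM final; read 0 min and after 10 min RT. Corrected, normalized data; 4-parameter Hill curve fit.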
PI5P4K alpha inh: inhibitors of human PI5P4K alpha | P48426 | PI5P4Kalpha enzyme, ADP-Glo luminescence, 60 min; stronger effect = lower value | max response, % | hit rate 1.2% among 330,000 | AID 652105; active = max response of -50% or lower; inconclusive = between -30% and -50%; inactive = -30% or higher; also: value at the top dose of about 77 µM; % is scaled to controls: 0 for no effect and ±100 for the full control effect
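qHTS, 1536-well: enzyme/substrate mix, compound by pin tool, 5 microM ATP final; RT 60 min; ADP-Glo reagents 1 (45 min) then 2 (30 min); luminescence.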
FEN1 inh: blocks human flap endonuclease 1 | Recombinant FEN1 flap cleavage, fluorescence, 15 min | Potency, µM (doses to about 114 µM), inactives show at the top dose activity change, negative = inhibition, most hits filed as inhibitors | AID 588795 | hit rate 0.35% among 390,000 | P39748; also: potency is read from the fitted curve at half-maximal effect; % is scaled to controls: 0 for no effect and ±100 for the full control effect; nearly all actives have a fitted effect of over 65% in size
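Concentration–response screening of FEN1 (10 nM): 15 min compound preincubation at room temperature, reaction started with 50 nM substrate and read at 0 and 15 min. Corrected, normalized data were fitted by a four-parameter Hill equation.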
POLI inh: inhibitors of human DNA polymerase iota. Potency, µM (highest dose often 115 µM), for the others: at the top dose activity, negative = inhibition, actives largely listed as inhibitors. Q9UNA4. hit rate 1% among 390,000. Pol iota fluorescent replication assay, 10 min. AID 588590; also: potency is read from the fitted curve at half-maximal effect
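Fluorescent replication assay read twice, at 0 min and 10 min after adding 50 nM (final) substrate. Enzyme (10 nM) and compounds were first incubated 15 min at room temperature; enzyme-free buffer wells were negative controls.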
* hit, by the source's call; ? = inconclusive; / = no result shown; ! = a repeat was not active; [ ] = another dose, or the depositor's remark. Rows were chosen to be rich in hits. Some 2.8% of all compounds tested hit in one or more screens of this group. Unless noted, calls follow the shape of the dose curve; as a rule, active = well fitted curve in the direction sought with a large enough effect; inconclusive = small, poorly fitted or top-dose-only effect, or another doubt; inactive = no such curve, though single readings can be large; an effect the other way counts as inactive or inconclusive.

SMILES	Pol eta inh	Pol kappa inh	POLB inh	PI5P4K alpha inh	FEN1 inh	POLI inh
COc1cc(/C=C(\C#N)C(=O)NCc2ccccc2)ccc1OCc1ccc(C(=O)O)cc1	-23%	-1%	15%	-17	-1%	-17%
Cc1nn(C(=O)c2ccccc2F)c(C)c1S(=O)(=O)N1CCCCCC1	2%	-11%[60.1 µM]	-17%	/	12%	-12%
COc1cc(C(=O)Nc2nc3c(s2)Cc2c(Br)ccc(OC)c2-3)cc(OC)c1OC	/	-12%	43%	/	-20%	80%
Nn1c(-c2ccccc2)nc2ccccc2c1=O	-5%	4%	8%	0	2%	33%
Cc1cc(C)n2nc(SCN3C(=O)c4ccccc4C3=O)nc2n1	-17%	-32%	45µM*	/	-18%	?
Oc1ccc(N=Cc2ccc(-c3cccs3)s2)cc1	32µM*	-34%	?	/	?	?
COCCCn1c(=N)c(C(=O)NCc2ccco2)cc2c(=O)n3ccccc3nc21	-5%	-15%	-19%	/	-8%	79µM*
CCc1nnc(NC(=O)c2sc3nc4c(cc3c2N)CCCCCC4)s1	40µM*	-43%	40µM*	-23	-1%	25µM*
O=C(NCCO)Nc1ccc2nc(-c3ccco3)c(-c3ccco3)nc2c1	/	/	4.5µM*	/	/	/
CCN1CCN(CCCNC(=O)c2cc3c(s2)-c2c(C)cccc2OC3)CC1	-14%	-10%	1%	/	-11%	18%
CN1CCc2c(sc(/N=C/c3cc(Cl)ccc3O)c2C#N)C1	-5%	-6%	-14%	-10	-5%	48%
Cc1ccc(C(=O)N/N=C2\CCc3ccccc32)c(C)c1	-1%	-3%	0.16µM*	-12	-1%	22%
CCOC(=O)CCc1c(C)nc2cc(-c3cc(OC)cc(OC)c3)[nH]n2c1=O	-15%	-9%	28µM*	/	14%	4%
COc1ccc(-n2c(=O)c3c4c(sc3n(Cc3ccc(C)cc3C)c2=O)CCC4)c(OC)c1	-5%	-14%	3%	/	3%	-9%
CC(C)=CCC12Oc3cc(O)ccc3C1(O)Oc1cc(O)c([C@H]3C=C(C)CC(c4ccc(O)cc4O)[C@H]3C(=O)c3ccc(O)cc3O)c(O)c1C2=O (some centres undefined)	?	?	/	-92*	-33%	?
COc1ccc(NC(=O)CCc2c(C)nn(-c3ccc(N4CCCC4)nn3)c2C)cc1Cl	-22%	12%	2%	/	-11%	4%
Cc1c(Br)ccc(NC(=O)Cn2nc(-c3cccs3)ccc2=O)c1C	-25%	-9%	18µM*	8	-13%	50µM*
C=CCNc1nc(N)c(C(=O)Nc2cc(C)on2)s1	8%	-2%	2%	/	-15%	13%
CCCCCCSc1nc(O)c(C2OC(=O)c3c2ccc(OC)c3OC)c(=O)n1-c1ccccc1 (centres undefined)	18µM*	-27%	-20%	-23	-6%	?
CC1CC1C(=O)Nc1nc(-c2cccs2)c(-c2cccs2)s1 (centres undefined)	?	?	-17%	?	-7%	?
C#CCOCCOCCOCCNc1nc(N2CCN(C(=O)[C@H](CCCN=C(N)N)n3cc(C(N)[C@H](C)CC)nn3)CC2)nc(N2CCN(C(=O)[C@H](CCCN=C(N)N)n3cc(C(N)[C@@H](C)CC)nn3)CC2)n1 (some centres undefined)	-5%	4%	/	-61*	9%	?
CCOC(=O)c1cc2c(=O)n3ccccc3nc2n(Cc2ccco2)c1=NC(=O)c1ccc(OCC)cc1	-5%	-37%	20%	/	-17%	?
S=c1ncc2[nH]c(=S)[nH]c2[nH]1	-15%	-9%	/	-84*	-24%	?
FC(F)(F)c1cc(-c2ccco2)nc(NCc2ccco2)n1	50µM*	?	?	?	?	?
CC1=CC(C)(C)NC(=S)N1c1ccccc1C	-16%	-10%	0%	-4	-5%	55%
SMILES	Pol eta inh	Pol kappa inh	POLB inh	PI5P4K alpha inh	FEN1 inh	POLI inh
O=Cc1cc(N=Nc2ccc(S(=O)(=O)O)cc2)ccc1O	-23%	?	/	-76*	-21%	?
CN(C)S(=O)(=O)c1cccc(NC(=O)CCc2nc3cc(S(=O)(=O)N4CCOCC4)ccc3n2C)c1	1%	-15%	/	0	0%	-6%
N#Cc1c([N+](=O)[O-])cc([N+](=O)[O-])cc1S(=O)(=O)Cc1ccccc1	?	-9%	/	-8	79µM*	?
Cc1nn(-c2ccc(Cl)cc2)c(Cl)c1/C=N/NC(=O)c1ccc(NS(=O)(=O)c2cccs2)cc1	79µM*	-16%	/	-66*	-24%	-4%
Cc1ccc2oc(C(=O)Nc3ccc(S(=O)(=O)Nc4ncccn4)cc3)cc(=O)c2c1	-21%	15%	10%	/	1%	41%
Cc1c(C(=O)O)cnc2c([N+](=O)[O-])cnn12	?	-33%	?	-55*	-11%	60%
CCCOc1ccc(/C=N/NC(=O)CSc2ccccn2)cc1OC	-12%	-22%	79µM*	4	-15%	18%
C=CCNC(=O)c1ccc(C2SCC(=O)N2Cc2ccco2)cc1 (centres undefined)	?	?	?	-20	13%	45µM*
COc1ccc2nc3sc(C(=O)Nc4cc(Cl)c(OC)cc4OC)cc3cc2c1	?	0%	?	/	-14%	-5%
O=C(N/N=C/c1ccc(-c2cccc([N+](=O)[O-])c2)o1)c1ccc([N+](=O)[O-])cc1	12%	-15%	2%	-9	-5%	84%
CC(C)CC(=O)Nc1ccc(C(=O)NNC(=O)C(c2ccccc2)c2ccccc2)cc1	-5%	13%	28%	/	3%	13%
Cc1sc(-n2c(C)cc(/C=C3\SC(=S)NC3=O)c2C)c(C#N)c1C	22µM*	79µM*	32µM*	/	?	?
O=C(O)COn1c(-c2ccccc2)nc2ccc(Cl)cc21	-13%	-9%	-2%	-4	-1%	15%
CC1=CC(=O)C(Sc2ccc(C)cc2)=CC1=O	-2%	/	/	-71*	/	/
COc1ccc(NS(=O)(=O)c2ccc(C)c(C(=O)O)c2)cc1	79µM*	-10%	45µM*	/	-5%	?
C[C@H](Cc1ccc(O)c(O)c1)[C@@H](C)Cc1ccc(O)c(O)c1	3.2µM*	1.7µM*	0.79µM*	/	/	1.8µM*!
Oc1ccc(NCc2ccccc2OCc2ccccc2)cc1	?	-11%	5%	-19	?	7.1µM*
CCc1nn2c(N)c(/C=C3\C=Nc4ccccc43)c(=O)nc2s1	3%	-21%	-3%	0	-8%	20%
COc1cccc(C(=O)NC(=S)Nc2ccc3c4c(cccc24)CC3)c1	-9%	-4%	3%	1	-15%	13%
Cc1sc2nc3ccc(NCc4ccco4)nn3c(=O)c2c1C	?	-36%	?	-16	-2%	?
Cc1cc(NC(=O)CN2C(=O)/C(=C/c3ccc(C(C)C)cc3)SC2=S)no1	-4%	/	/	1	/	/

Screening data as filed in PubChem.
